{"source": "paper PMC5540273", "about": "(PLoS ONE, 2017);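 further: KINOMEscan kinase panel screen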", "data": [{"system": "JAK2(JH1domain-catalytic)", "details": "concentration: 1 μM,replicates: in singlicate; n = 1", "units": {"%Inh": "%"}, "values": [{"smiles": "Cn1ccc2ncnc(Oc3ccc(NC(=O)Nc4cnn(C(C)(C)C)c4)c(Cl)c3)c21", "%Inh": 11}, {"smiles": "COc1cc2ncn(-c3cc(OCC4CCCCC4)c(C(N)=O)s3)c2cc1OC", "note": "[GSK204559]", "%Inh": 0}, {"smiles": "COc1cccc(CNC(=O)NC2CCN(c3ccnc(Nc4cc(OC)c(OC)c(OC)c4)n3)C2)c1", "note": "(stereo not shown) [GSK1379765]", "%Inh": 89}, {"smiles": "Cn1ccc2ncnc(Oc3ccc(NC(=O)Nc4cccc(C(F)(F)F)c4)c(F)c3)c21", "%Inh": 6}, {"smiles": "CNC(=O)c1ccccc1Nc1nc(Nc2cccc(CS(C)(=O)=O)c2)ncc1C.O=CO", "note": "[GSK1520489]", "%Inh": 98.7}, {"smiles": "C[C@@H](Oc1cc(-n2cnc3cc(-c4cnn(C)c4)ccc32)sc1C(N)=O)c1ccccc1Cl", "note": "[GSK580432]", "%Inh": 86}, {"smiles": "COc1cc(Nc2nccc(N3CCC(NC(=O)c4cccc(C#N)c4)C3)n2)cc(OC)c1OC", "note": "(stereo not shown) [GSK1379751]", "%Inh": 98}, {"smiles": "Cc1ccn2nc(-c3ccc(F)cc3)c(-c3ccncc3)c2c1.Cl", "note": "[GW457859]", "%Inh": 50}, {"smiles": "CN1CCN(CCNc2nc3cc(Oc4ccc(NC(=O)Nc5cc(C(F)(F)F)ccc5F)cc4)ccc3[nH]2)CC1.Cl.Cl", "note": "[GW768504]", "%Inh": 5}, {"smiles": "NC(=O)c1ccc(-c2cc3ncnc(SCC(=O)O)c3s2)cc1", "%Inh": 0}, {"smiles": "CC(=O)c1c(-c2ccncc2)[nH]c(-c2ccncc2)c1C", "note": "[GW493036]", "%Inh": 20}, {"smiles": "O=C(Nc1cccc(C(F)(F)F)c1)c1cccc(Oc2ccc3nccn3n2)c1", "%Inh": 30}, {"smiles": "CC(=O)Nc1nc2cnc(Nc3cc(NC(=O)c4cccc(CC(C)(C)C#N)c4)ccc3C)nc2s1", "%Inh": 0}, {"smiles": "COc1ccc(Nc2nccc(N3CCC(NC(=O)c4cccc(C#N)c4)C3)n2)cc1", "note": "(stereo not shown) [GSK1379730]", "%Inh": 12}, {"smiles": "Cl.c1ccc(Oc2ccc(Nc3ccnc4cc(-c5ccc(CN6CCNCC6)o5)ccc34)cc2)nc1", "note": "[GW567142]", "%Inh": 100}, {"smiles": "O=C(Nc1ccc(Oc2ccc3nc(NC(=O)C4CC4)cn3n2)c(F)c1)c1cccn(-c2ccccc2)c1=O", "%Inh": 0}, {"smiles": "Cl.Cl.NC[C@H](CC1CCCCC1)NC(=O)c1ccc(-c2ccnc3[nH]ccc23)s1", "note": "[GSK1581428]", "%Inh": 97.2}, {"smiles": "COC(=O)Nc1nc2cc(Oc3ccc(NC(=O)Nc4cc(C(F)(F)F)ccc4Cl)cc3)ccc2[nH]1.Cl", "note": "[GW697465]", "%Inh": 25}, {"smiles": "CC(C(=O)NC1CCN(c2ccnc(Nc3ccc(F)cc3)n2)C1)c1ccc(Cl)cc1", "note": "(stereo not shown) [GSK1379713]", "%Inh": 7}, {"smiles": "O=C(NCC1CC1)c1ccc(-c2cc(C(=O)NC3CC3)ccc2F)cc1", "note": "[GW810445]", "%Inh": 12}, {"smiles": "CCN1CCN(CCCC(=O)Nc2n[nH]c3nc(-c4ccc(O)cc4)c(Br)cc23)CC1", "note": "[SB-731579]", "%Inh": 80}, {"smiles": "Cc1nnc(-c2ccc3occ(-c4ccc(S(C)=O)cc4)c3n2)o1", "note": "(stereo not shown)", "%Inh": 0}, {"smiles": "CC(C)S(=O)(=O)N1CCN(Cc2ccc3c(c2)nc(NC(=O)c2ccsc2)n3C[C@H](O)c2ccccc2)CC1", "note": "[GW635815]", "%Inh": 77}, {"smiles": "Cn1ccc2ncnc(Oc3ccc(NC(=O)Nc4cccc(C(F)(F)F)c4)c(Cl)c3)c21", "%Inh": 11}, {"smiles": "Cn1ccc2ncnc(Oc3ccc(NC(=O)Nc4ccnc(C(F)(F)F)c4)c(Cl)c3)c21", "%Inh": 0}, {"smiles": "Cc1cccc2c(-c3ccncc3)c(-c3ccc(F)cc3)nn12.Cl", "note": "[GW461487]", "%Inh": 0}, {"smiles": "Cc1ccc2c(-c3ccnc(Nc4ccc(C(F)(F)F)cc4)n3)cnn2n1", "note": "[GW819776]", "%Inh": 29}, {"smiles": "Cc1n[nH]c2cc(Nc3ccnc(Nc4cccc(CN5CCOCC5)c4)n3)ccc12", "note": "[GW682569]", "%Inh": 99.4}, {"smiles": "CCn1c(-c2nonc2N)nc2cncc(Br)c21", "note": "[SB-738004]", "%Inh": 34}, {"smiles": "CN1CCN(CCCNc2nccc(-c3c(-c4ccc(F)cc4)nn4cc(C(N)=O)ccc34)n2)CC1", "note": "[GW622475]", "%Inh": 0}, {"smiles": "Nc1nccc(-c2ccc3c(N)n[nH]c3c2)n1", "note": "[GSK1034945]", "%Inh": 17}, {"smiles": "Cc1ccc(C(=O)Nc2ccc(Oc3ccc4nc(NC(=O)C5CC5)cn4c3)c(F)c2)c(=O)n1-c1ccccc1", "%Inh": 81}, {"smiles": "Cn1ccc2ncnc(Oc3ccc(NC(=O)Nc4cncc(C(F)(F)F)c4)c(Cl)c3)c21", "%Inh": 0}, {"smiles": "NC(=O)Nc1sc(-c2ccc(F)cc2)cc1C(N)=O", "note": "[GW789449]", "%Inh": 99.1}, {"smiles": "Cn1ccc2ncnc(Oc3ccc(NC(=O)Nc4cc(C(C)(C)C)on4)c(Cl)c3)c21", "%Inh": 8}, {"smiles": "COC(=O)c1cccc(NC(=O)NC2CCN(c3ccnc(Nc4cc(OC)c(OC)c(OC)c4)n3)C2)c1", "note": "(stereo not shown) [GSK1379767]", "%Inh": 82}, {"smiles": "O=C(Nc1ccccc1)c1cccc(Oc2ccc3nccn3n2)c1", "%Inh": 10}]}]}
